# Measurements taken from PubChem BioAssay (NCATS).
# Unmarked numbers belong to inactive results. Records with an inconclusive call do not appear. The source made the active and inactive calls. Unless noted, calls come from the whole dose curve; as a rule, active = well fitted curve in the direction sought with a large enough effect; inconclusive = small, poorly fitted or top-dose-only effect, or another doubt; inactive = no such curve, though single readings can be large; an effect the other way counts as inactive or inconclusive.
# Tests used:
# [1] = target: Lysosomal acid glucosylceramidase (Homo sapiens) (UniProt P04062); assay: Glucocerebrosidase-p2 (AID 348; in the data active = potency below about 10 µM; note: potency is the fitted concentration of half-maximal effect); conditions: purified GBA, blue fluorogenic substrate, 40 min
# Lysosomal acid glucosylceramidase (Homo sapiens), sequence (P04062 whole entry, looked up): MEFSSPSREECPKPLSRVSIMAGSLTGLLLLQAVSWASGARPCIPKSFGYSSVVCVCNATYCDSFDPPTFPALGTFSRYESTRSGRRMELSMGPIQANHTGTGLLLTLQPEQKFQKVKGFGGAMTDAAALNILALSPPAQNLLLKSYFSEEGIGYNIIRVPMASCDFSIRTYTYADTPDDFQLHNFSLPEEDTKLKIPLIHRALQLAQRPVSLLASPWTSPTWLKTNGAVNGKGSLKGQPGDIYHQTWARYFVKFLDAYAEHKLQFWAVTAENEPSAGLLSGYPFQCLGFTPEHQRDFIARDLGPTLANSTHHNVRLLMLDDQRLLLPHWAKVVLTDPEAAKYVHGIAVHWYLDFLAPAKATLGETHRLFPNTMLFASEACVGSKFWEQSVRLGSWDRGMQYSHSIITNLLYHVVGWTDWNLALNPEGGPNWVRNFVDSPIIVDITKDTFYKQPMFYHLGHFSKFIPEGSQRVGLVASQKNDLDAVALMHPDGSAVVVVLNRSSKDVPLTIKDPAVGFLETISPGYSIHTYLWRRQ
# Procedure, shortened: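 Normal human glucocerebrosidase (0.2 nM) with blue fluorogenic substrate (80 uM final) in citrate/phosphate pH 5.9 with 10mM sodium taurocholate, 0.01% tween-20; 40 min RT, NaOH/glycine stop; fluorescence Ex 365/Em 440; AC50 from a titration from 0.6 nM upwards.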
# [2] = AP1 Signaling Pathway (AID 357; active = well fitted curve in either direction with a large enough effect, not every such curve was filed as active;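 note: ME-180 reporter cells stimulated with EGF at its EC50 level; % is set by controls: 0 for no effect and ±100 for the full control effect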); conditions: ME-180 AP-1-bla reporter, EGF-induced, beta-lactamase ratio, 5 h; at 7.69 µM (top of the series) unless noted
# Procedure, shortened: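 In this screen, ME-180 cells in Opti-MEM with 0.5% dialyzed FBS received EC50 EGF and compound titrations for 5 h. AP-1 reporter beta-lactamase was detected via CCF4 ratio, giving AC50 for positive and negative modulators.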
# [3] = target: Cytochrome P450 1A2 (Homo sapiens) (UniProt P05177); assay: p450-cyp1a2 (AID 410; calls by dose curve; note: potency is the fitted concentration of half-maximal effect;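 for activity change, negative = inhibition: -100% = full effect of reference inhibitor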); conditions: recombinant CYP1A2, luciferin-ME demethylation, luminescence; series mostly up to 57 µM
# Cytochrome P450 1A2 (Homo sapiens), sequence (P05177 whole entry, looked up): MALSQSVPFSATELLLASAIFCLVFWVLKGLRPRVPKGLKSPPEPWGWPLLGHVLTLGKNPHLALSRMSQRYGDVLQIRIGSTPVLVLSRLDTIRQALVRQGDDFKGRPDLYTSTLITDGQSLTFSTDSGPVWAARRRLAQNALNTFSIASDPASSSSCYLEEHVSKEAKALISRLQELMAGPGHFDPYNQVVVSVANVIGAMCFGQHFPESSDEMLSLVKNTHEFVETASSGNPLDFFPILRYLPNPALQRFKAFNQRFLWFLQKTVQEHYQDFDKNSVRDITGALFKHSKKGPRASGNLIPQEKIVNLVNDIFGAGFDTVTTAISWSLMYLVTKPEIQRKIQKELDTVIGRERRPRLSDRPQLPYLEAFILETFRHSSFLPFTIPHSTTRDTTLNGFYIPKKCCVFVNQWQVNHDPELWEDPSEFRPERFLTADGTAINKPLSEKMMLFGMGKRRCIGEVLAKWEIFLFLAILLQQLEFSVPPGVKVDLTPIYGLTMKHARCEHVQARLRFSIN
# Procedure, shortened: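 20nM CYP1A2, 100uM Luciferin-ME (=Km), 100mM KPO4; cpd 10 min RT; +NADPH regen, 60 min RT; stop/detect 20 min; luminescence. Normalized to furafylline 57 uM = full inhibition.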
# [4] = Stat Signaling Pathway (AID 446; active = well fitted curve in either direction with a large enough effect, not every such curve was filed as active;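 note: ME-180 cervical cancer cells given 40 pM IL-6 alongside compound; SIE-controlled beta-lactamase reporter measured as 460/530 nm FRET emission ratio; % is set by controls: 0 for no effect and ±100 for the full control effect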); conditions: ME-180 SIE beta-lactamase reporter, IL-6 stimulated, 5 h; at 7.69 µM (top of the series) unless noted
# Procedure, shortened: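 Overnight-plated ME-180 cells bearing a STAT Inducible Element beta-lactamase reporter; 5 h co-exposure to compound and 40 pM IL-6; values normalized to 300 pM IL-6 and 125 nM JAK inhibitor controls.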
# [5] = target: Glucocorticoid receptor (Homo sapiens) (UniProt P04150); assay: GR-GFP Redistribution (AID 450;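 active = compounds whose dose series gives a full or clear partial fitted curve of increased nuclear translocation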; note: potency is the fitted concentration of half-maximal effect); conditions: U2OS GR-GFP nuclear translocation, laser cytometry, 2 h
# Glucocorticoid receptor (Homo sapiens), sequence (P04150 whole entry, looked up, the tested form may be a part): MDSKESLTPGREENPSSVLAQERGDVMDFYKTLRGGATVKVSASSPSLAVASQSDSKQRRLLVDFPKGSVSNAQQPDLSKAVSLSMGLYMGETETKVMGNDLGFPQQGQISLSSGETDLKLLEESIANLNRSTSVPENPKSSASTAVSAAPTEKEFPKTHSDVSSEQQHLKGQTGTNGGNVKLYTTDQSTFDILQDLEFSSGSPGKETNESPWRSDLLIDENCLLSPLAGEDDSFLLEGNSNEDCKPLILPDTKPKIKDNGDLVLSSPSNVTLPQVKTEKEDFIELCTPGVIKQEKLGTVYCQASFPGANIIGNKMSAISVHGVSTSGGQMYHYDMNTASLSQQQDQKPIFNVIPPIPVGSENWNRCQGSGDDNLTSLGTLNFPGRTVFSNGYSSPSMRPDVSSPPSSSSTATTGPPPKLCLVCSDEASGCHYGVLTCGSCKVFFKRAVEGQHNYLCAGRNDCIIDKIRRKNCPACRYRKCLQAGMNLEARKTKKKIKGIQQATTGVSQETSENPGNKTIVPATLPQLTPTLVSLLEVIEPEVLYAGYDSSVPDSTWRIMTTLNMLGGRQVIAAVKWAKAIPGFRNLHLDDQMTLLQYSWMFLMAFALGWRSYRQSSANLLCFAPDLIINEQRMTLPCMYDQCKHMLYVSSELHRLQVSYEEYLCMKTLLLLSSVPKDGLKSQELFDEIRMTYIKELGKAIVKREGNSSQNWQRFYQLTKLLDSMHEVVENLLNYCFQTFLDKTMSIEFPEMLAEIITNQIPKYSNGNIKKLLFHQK
# [6] = target: Glucocorticoid receptor (Homo sapiens) (UniProt P04150); assay: GR-EFC Redistribution (AID 451; calls by dose curve; note: potency is the fitted concentration of half-maximal effect); conditions: CHO-K1 GR-EFC translocation, beta-gal luminescence, 2 h
# Procedure, shortened: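 CHO-K1 cells stably expressing nuclear-localized β-gal enzyme acceptor and GR fused C-terminally to the enzyme donor fragment; ligand-driven nuclear translocation restores β-gal by complementation. Compounds titrated up to 46 uM final, 2 h at 37 °C; luminescence read.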
# [7] = target: Mitogen-activated protein kinase 10 (Mus musculus) (UniProt Q61831); assay: JNK3 AlphaScreen Assay (AID 530; active = well fitted curve in either direction with a large enough effect, not every such curve was filed as active;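 note: kinase came from lysate of stimulated human HepG2 cells; signal reports phosphorylation of biotinylated GST-cJun 1-79 at Ser73 with 10 µM ATP; % is set by controls: 0 for no effect and ±100 for the full control effect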); conditions: JNK3 lysate, c-Jun phosphorylation; series mostly up to 57.1 µM
# Procedure, shortened: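 Biotinylated GST-cJun(1-79) served as substrate for JNK3 in HepG2 lysates stimulated with IL-1beta and TNF-alpha. ATP was 10 uM final, pH 7.6. Ser73 phosphorylation was quantified by AlphaScreen (680 nm excitation).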
# [8] = target: 3',5'-cyclic-AMP phosphodiesterase 4B (Homo sapiens) (UniProt Q07343); assay: qHTS Assay for Inhibitors of PDE-IV (AID 607; active = well fitted activation curve with a large enough effect in the main read-out, with a control signal flat, not every such curve was filed as active; note: potency is the fitted concentration of half-maximal effect); conditions: HEK293 ACTOne CNG channel cells, membrane potential fluorescence; series mostly up to 22.9 µM
# 3',5'-cyclic-AMP phosphodiesterase 4B (Homo sapiens), sequence (Q07343 whole entry, looked up): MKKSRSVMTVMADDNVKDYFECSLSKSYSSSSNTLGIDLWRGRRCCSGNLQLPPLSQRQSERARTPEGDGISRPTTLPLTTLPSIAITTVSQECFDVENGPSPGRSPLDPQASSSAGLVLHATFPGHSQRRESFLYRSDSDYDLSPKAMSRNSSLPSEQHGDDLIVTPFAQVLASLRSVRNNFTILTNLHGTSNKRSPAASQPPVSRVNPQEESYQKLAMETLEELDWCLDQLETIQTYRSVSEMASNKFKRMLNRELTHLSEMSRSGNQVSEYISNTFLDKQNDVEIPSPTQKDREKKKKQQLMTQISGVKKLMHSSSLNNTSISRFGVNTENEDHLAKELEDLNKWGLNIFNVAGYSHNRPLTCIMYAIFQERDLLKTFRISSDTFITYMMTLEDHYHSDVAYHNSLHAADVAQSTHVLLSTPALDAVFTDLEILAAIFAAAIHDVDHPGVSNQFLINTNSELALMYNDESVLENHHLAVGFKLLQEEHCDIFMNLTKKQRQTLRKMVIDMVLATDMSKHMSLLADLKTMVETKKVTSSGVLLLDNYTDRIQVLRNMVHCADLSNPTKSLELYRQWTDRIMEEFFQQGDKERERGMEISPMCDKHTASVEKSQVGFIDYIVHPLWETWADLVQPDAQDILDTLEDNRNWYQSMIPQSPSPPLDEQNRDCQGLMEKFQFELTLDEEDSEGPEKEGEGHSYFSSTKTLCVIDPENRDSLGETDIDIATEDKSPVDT
# Procedure, shortened: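 Live HEK293 cells with a modified cyclic nucleotide-gated (CNG) channel report intracellular cAMP via membrane-potential dye fluorescence (ex 535/em 590 nm). Endogenous PDE-IV was targeted. Compounds were tested at up to 22.9 uM final; RO 20-1724 100 uM served as control.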
# [9] = target: Cytochrome P450 3A4 (Homo sapiens) (UniProt P08684); assay: qHTS Assay for Inhibitors and Substrates of Cytochrome P450 3A4 (AID 884); conditions: recombinant CYP3A4, Luciferin-PPXE luminescence; series mostly up to 57.1 µM; note: potency is the fitted concentration of half-maximal effect; nearly all actives have a fitted effect of over 50% in size
# Cytochrome P450 3A4 (Homo sapiens), sequence (P08684 whole entry, looked up): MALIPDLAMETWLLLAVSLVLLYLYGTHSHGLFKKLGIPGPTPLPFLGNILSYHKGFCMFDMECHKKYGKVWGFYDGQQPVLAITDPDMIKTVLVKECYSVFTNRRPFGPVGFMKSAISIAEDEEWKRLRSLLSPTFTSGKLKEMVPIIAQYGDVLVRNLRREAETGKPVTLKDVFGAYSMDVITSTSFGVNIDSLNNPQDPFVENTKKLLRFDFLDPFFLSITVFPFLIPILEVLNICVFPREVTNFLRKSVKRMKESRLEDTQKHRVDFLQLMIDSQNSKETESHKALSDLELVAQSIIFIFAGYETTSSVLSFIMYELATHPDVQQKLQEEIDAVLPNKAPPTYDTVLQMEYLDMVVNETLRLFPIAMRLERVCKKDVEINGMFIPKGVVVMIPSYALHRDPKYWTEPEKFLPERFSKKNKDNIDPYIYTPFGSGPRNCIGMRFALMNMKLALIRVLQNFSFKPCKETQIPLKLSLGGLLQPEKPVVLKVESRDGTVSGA
# Procedure, shortened: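 Luminescent readout of luciferin produced by CYP3A4 (20 nM) dealkylation of Luciferin-PPXE, 25 uM (its KM). NADPH-driven reaction ran 60 min at RT after 10 min compound preincubation; data scaled to 57 uM ketoconazole as 100% inhibition.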
# [10] = target: Cytochrome P450 3A4 (Homo sapiens) (UniProt P08684); assay: qHTS Assay for Activators of Cytochrome P450 3A4 (AID 885); conditions: recombinant CYP3A4, Luciferin-PPXE luminescence, 60 min; series mostly up to 57.1 µM; note: nearly all actives have a fitted effect of over 65% in size
# Procedure, shortened: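 Using 20nM recombinant human CYP3A4 in potassium phosphate (200mM), substrate Luciferin-PPXE at 25uM, luminescent luciferin detection followed a 60-min RT NADPH reaction; data scaled to 57 uM ketoconazole.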
# [11] = target: Cytochrome P450 2D6 (Homo sapiens) (UniProt P10635); assay: qHTS Assay for Inhibitors and Substrates of Cytochrome P450 2D6 (AID 891); conditions: recombinant CYP2D6, luciferin-ME EGE luminescence; series mostly up to 57.1 µM; note: potency is the fitted concentration of half-maximal effect; nearly all actives have a fitted effect of over 60% in size
# Procedure, shortened: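 Luminescent read-out of luciferin formed by 5 nM human CYP2D6 demethylating 30 uM Luciferin-ME EGE (Km level) over 60 min at room temperature after NADPH regeneration addition. Data normalized to full inhibition by 1.43 uM quinidine.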
# [12] = target: Cytochrome P450 2C19 (Homo sapiens) (UniProt P33261); assay: qHTS Assay for Inhibitors and Substrates of Cytochrome P450 2C19 (AID 899); conditions: recombinant CYP2C19, luciferin-H EGE luminescence; series mostly up to 57.1 µM; note: potency is the fitted concentration of half-maximal effect; nearly all actives have a fitted effect of over 60% in size
# Cytochrome P450 2C19 (Homo sapiens), sequence (P33261 whole entry, looked up): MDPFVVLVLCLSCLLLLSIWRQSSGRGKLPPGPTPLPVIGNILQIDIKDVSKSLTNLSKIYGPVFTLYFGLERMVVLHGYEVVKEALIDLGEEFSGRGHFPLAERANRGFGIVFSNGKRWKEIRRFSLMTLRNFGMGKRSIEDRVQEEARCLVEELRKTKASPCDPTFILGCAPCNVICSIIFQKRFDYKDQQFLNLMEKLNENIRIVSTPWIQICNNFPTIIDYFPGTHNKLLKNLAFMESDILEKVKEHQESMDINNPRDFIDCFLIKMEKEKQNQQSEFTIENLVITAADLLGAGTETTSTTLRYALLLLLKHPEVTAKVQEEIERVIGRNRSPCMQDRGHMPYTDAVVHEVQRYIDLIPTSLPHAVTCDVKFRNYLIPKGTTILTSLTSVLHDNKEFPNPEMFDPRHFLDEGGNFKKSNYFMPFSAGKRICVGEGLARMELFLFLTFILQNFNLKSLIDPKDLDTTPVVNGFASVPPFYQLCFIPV
# Procedure, shortened: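 NADPH-dependent conversion of Luciferin-H EGE (10uM, at KM) by 5nM enzyme in 50mM KPO4, 60 min at 37C following 10 min compound preincubation. Stopped with luciferin detection buffer; luminescence read after 20 min.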
# [13] = target: Dual specificity protein kinase CLK4 (Homo sapiens) (UniProt Q9HAZ1); assay: qHTS Assay for Inhibitors of CDC-like Kinase 4 (ADP-FP Assay) (AID 1795); conditions: Transcreener ADP fluorescence polarization; series mostly up to 50 µM; note: nearly all actives have a fitted effect of over 60% in size; note: potency is the fitted concentration of half-maximal effect
# Dual specificity protein kinase CLK4 (Homo sapiens), sequence (Q9HAZ1 whole entry, looked up): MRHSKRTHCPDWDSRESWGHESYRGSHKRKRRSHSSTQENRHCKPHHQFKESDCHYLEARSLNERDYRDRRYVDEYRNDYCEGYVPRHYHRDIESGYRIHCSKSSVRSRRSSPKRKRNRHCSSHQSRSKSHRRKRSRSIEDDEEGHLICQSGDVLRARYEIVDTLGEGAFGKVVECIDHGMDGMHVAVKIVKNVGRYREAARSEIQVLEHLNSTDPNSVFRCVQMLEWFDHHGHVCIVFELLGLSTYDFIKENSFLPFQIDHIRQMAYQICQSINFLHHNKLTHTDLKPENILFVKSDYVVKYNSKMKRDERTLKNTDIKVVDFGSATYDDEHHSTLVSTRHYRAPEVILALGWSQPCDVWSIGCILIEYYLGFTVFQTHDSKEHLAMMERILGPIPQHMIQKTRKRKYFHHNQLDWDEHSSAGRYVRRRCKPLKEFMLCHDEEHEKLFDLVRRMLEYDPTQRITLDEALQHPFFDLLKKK
# Procedure, shortened: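 Recombinant human Clk4 (6.25 nM) phosphorylated RS repeat peptide (100 uM) with 1 uM ATP in Tris pH 7.5/MgCl2/EGTA/DTT/Triton buffer for one hour. ADP was quantified by Transcreener competitive fluorescence polarization against an ADP calibration curve.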
# [14] = target: Ubiquitin carboxyl-terminal hydrolase 1 (Homo sapiens) (UniProt O94782); assay: Inhibitors of USP1/UAF1: Pilot qHTS (AID 504865); conditions: purified USP1/UAF1, Ub-rhodamine cleavage fluorescence; series mostly up to 54.9 µM; note: nearly all actives have a fitted effect of over 35% in size; note: potency is the fitted concentration of half-maximal effect
# Ubiquitin carboxyl-terminal hydrolase 1 (Homo sapiens), sequence (O94782 whole entry, looked up): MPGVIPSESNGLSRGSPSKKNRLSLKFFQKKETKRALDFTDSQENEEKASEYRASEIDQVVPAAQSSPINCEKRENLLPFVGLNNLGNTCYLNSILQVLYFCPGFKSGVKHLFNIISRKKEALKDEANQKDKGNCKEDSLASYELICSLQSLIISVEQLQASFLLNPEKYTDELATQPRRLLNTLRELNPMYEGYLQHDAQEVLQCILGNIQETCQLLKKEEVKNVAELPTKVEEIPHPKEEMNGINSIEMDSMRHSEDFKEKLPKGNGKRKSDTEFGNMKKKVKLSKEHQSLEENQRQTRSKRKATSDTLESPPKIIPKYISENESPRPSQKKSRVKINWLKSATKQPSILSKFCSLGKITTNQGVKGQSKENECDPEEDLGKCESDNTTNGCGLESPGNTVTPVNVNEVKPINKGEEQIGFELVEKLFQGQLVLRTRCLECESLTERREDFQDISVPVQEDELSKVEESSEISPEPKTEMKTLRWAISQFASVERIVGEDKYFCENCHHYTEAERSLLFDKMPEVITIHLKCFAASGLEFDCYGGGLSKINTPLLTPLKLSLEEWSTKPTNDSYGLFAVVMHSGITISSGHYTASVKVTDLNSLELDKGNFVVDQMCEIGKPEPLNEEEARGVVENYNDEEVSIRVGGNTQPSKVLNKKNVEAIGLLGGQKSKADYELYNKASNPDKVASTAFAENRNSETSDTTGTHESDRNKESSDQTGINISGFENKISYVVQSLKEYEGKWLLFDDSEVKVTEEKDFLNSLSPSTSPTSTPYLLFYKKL
# Procedure, shortened: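 USP1/UAF1 complex (1nM) preincubated with compound 15 min at room temperature, then Ub-Rho substrate (150nM final) added. Fluorescence read kinetically at 480/540 nm, 6 reads every 60 seconds. Buffer: 50mM HEPES pH 7.8, 0.5mM EDTA, 0.1 mg/ml BSA, 1mM TCEP, 0.01% Tween-20.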
# [15] = Primary qHTS for small molecule stabilizers of the endoplasmic reticulum resident proteome: Secreted ER Calcium Modulated Protein (SERCaMP) assay (AID 1508630); conditions: SH-SY5Y GLuc-SERCaMP (Gaussia luciferase released on ER calcium loss) secretion, thapsigargin, luminescence; series mostly up to 38.4 µM; note: % is set by controls: 0 for no effect and ±100 for the full control effect
# Procedure, shortened: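 The SH-SY5Y reporter protocol was run at 3 concentrations up to 38.3 uM (primary) or 11 concentrations (follow-up): 16 h compound, 100 nM thapsigargin for 4 h, then extracellular luciferase luminescence.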
# [16] = NFAT Signaling Pathway (AID 444; active = well fitted curve in either direction with a large enough effect, not every such curve was filed as active); conditions: Jurkat NFAT-bla M1, carbachol, beta-lactamase ratio, 5 h; at 7.69 µM (top of the series) unless noted
# Procedure, shortened: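 Jurkat cells carrying an NFAT-driven β-lactamase reporter and co-transfected muscarinic M1 receptor were treated with compound plus carbachol (1 uM final, an EC50 level) for 5 h at 37 °C. CCF4 loading followed for 1 h at RT; 460/530 nm ratio gave %activity.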
# [17] = target: Cytochrome P450 2C9 (Homo sapiens) (UniProt P11712); assay: qHTS Assay for Inhibitors and Substrates of Cytochrome P450 2C9 (AID 883); conditions: recombinant CYP2C9, luciferin-H luminescence, 60 min; series mostly up to 57.1 µM; note: % is set by controls: 0 for no effect and ±100 for the full control effect; nearly all actives have a fitted effect of over 60% in size
# Procedure, shortened: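 A luminogenic readout tracked human CYP2C9 (10nM) converting deoxyluciferin (100uM, at KM) in 25mM KPO4 during 60 min at 37C with regenerated NADPH. Values normalized to 57uM sulphaphenazole as complete inhibition.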
# [18] = qHTS Assay for Identification of Small Molecule Agonists for Hypoxia Response Element Signaling Pathway (AID 914; active = well fitted activation curve with a large enough effect in the signal ratio, with a control signal flat, not every such curve was filed as active; the % refers to the signal ratio; note: % of control where 0% means no effect); conditions: ME-180 (cervical carcinoma) HRE-bla reporter, beta-lactamase ratio, CoCl2, 17 h; activation: hits give high values
# Procedure, shortened: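 In Opti-MEM containing 0.5% dialyzed FBS and 10 mM HEPES, ME-180 HRE-bla cells received a compound titration and EC50 CoCl2. They were incubated 17 hours, then CCF4-loaded 2.5 hours at room temperature before ratio reading.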
SMILES,Potency [1],"activity change, negative = inhibition [2]",Potency [3],"activity, negative = inhibition [4]",Potency [5],Potency [6],Potency [7],Potency [8],Potency [9],Potency [10],Potency [11],Potency [12],Potency [13],Potency [14],outcome [15],"activity change, negative = inhibition [16]","activity change, negative = inhibition [17]",activation [18]
CN(C)c1ccc(-c2nc(NCCc3cnc[nH]3)c3ccccc3n2)cc1,6.71 µM (active),0.922%,0.631 µM (active),15.6%,> 46 µM,> 46 µM,inactive,inactive,2.51 µM (active),inactive,7.94 µM (active),1.58 µM (active),inactive,inactive,inactive,,,
CCNc1ncc2nc(-c3cccs3)c(=O)n(C[C@H]3CCCO3)c2n1,> 11.4 µM,9.48%,2.51 µM (active),,> 9.22 µM,> 46 µM,inactive,,,inactive,,,inactive,inactive,inactive,18.7%,,
CN(C)C(=O)c1ccc(-c2nccc(-n3ccnc3)n2)cc1,> 11.4 µM,4.46%,15.8 µM (active),8.25%,> 46 µM,> 46 µM,,inactive,,inactive,,,inactive,inactive,inactive,5.95%,,
CCNc1ncc2nc(C)c(=O)n(CCOC)c2n1,> 11.4 µM,-1.39%,,-7.84%,> 9.22 µM,> 46 µM,inactive,inactive,,,,,inactive,,inactive,13.7%,,
CN(Cc1ccco1)c1nc(-c2ccc3c(c2)OCO3)nc2ccccc12,> 11.4 µM,17%,0.501 µM (active),1.32%,> 46 µM,> 46 µM,inactive,,1.58 µM (active),inactive,,7.94 µM (active),inactive,inactive,inactive,,,
O=c1c(-c2cccs2)nc2cncnc2n1-c1ccccc1,> 11.4 µM,-11.2%,12.6 µM (active),-0.182%,> 9.22 µM,> 46 µM,inactive,,,inactive,,6.31 µM (active),inactive,inactive,inactive,-9.03%,,
COc1ccc(Nc2ncc3nc(-c4cccs4)c(=O)n(Cc4cccc(OC)c4)c3n2)cc1,> 11.4 µM,-12.3%,inactive,-8.74%,> 9.22 µM,> 46 µM,inactive,inactive,,,,,inactive,,inactive,-11.6%,,
Cc1cnc(CNc2cc(-c3c(C)noc3C)ncn2)cn1,> 11.4 µM,23.4%,,12.1%,> 46 µM,> 46 µM,inactive,inactive,,,,,inactive,inactive,inactive,7.12%,,
CC(=O)NCCNc1ccnc(-c2ccccc2C)n1,> 11.4 µM,12.2%,3.98 µM (active),8.94%,> 46 µM,> 46 µM,,inactive,,inactive,,,inactive,inactive,inactive,6.08%,,
c1ccc(Nc2ncncc2-c2ccoc2)cc1,> 11.4 µM,-25%,1 µM (active),5.02%,,> 46 µM,inactive,,,inactive,,,5.62 µM (active),,inactive,0.789%,,
COc1ccc(CNc2ccnc(-c3cccc(NS(C)(=O)=O)c3)n2)c(OC)c1,> 11.4 µM,-18.2%,15.8 µM (active),-1.05%,> 46 µM,> 46 µM,inactive,2 µM (active),3.98 µM (active),inactive,,,inactive,,inactive,8.15%,20.5% [at 2.29 µM],
COc1ccccc1-c1nccc(NCc2cccnc2)n1,> 11.4 µM,5.53%,0.2 µM (active),0.0574%,> 46 µM,> 46 µM,,inactive,2.51 µM (active),inactive,,3.98 µM (active),inactive,inactive,inactive,1.48%,,4.59%
COc1ccccc1-c1nc(NCc2cccs2)c2ccccc2n1,> 11.4 µM,,0.631 µM (active),21.2%,> 46 µM,> 46 µM,inactive,,,inactive,,,inactive,15.8 µM (active),inactive,-14.6%,,
CCNc1ncc2nc(-c3cccc(C#N)c3)c(=O)n(CCC#N)c2n1,> 11.4 µM,12.8%,0.631 µM (active),14.1%,> 9.22 µM,> 46 µM,inactive,,,inactive,0.0316 µM (active),,inactive,inactive,inactive,-1.23%,,
